# Source: PubChem BioAssay AID1949 (Southern Research Institute, 2009)
# Out of some 100,000 compounds screened, about 1,600 (1.6%) were called active. Roughly 3% stayed inconclusive and do not appear here. The list is a sample of the results. Unmarked numbers belong to inactive results. How the calls were made is not given here.
# Assay: Mycobacterium tuberculosis H37Rv growth inhibition, cell based, confirmatory dose response (AID 1949);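 on inhibition: bacteria grown 7 days with compound before Alamar blue readout; 0% = untreated bacteria wells and 100% = bacteria with saturating antibiotic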
# Conditions: M. tuberculosis H37Rv growth inhibition; active compounds read high
row,SMILES,inhibition
1,CN(c1cccc(NC(=O)c2ccccc2N(Cc2ccccc2)S(=O)(=O)c2ccccc2)c1)S(C)(=O)=O,inactive
2,Cc1ccc(F)cc1NC(=O)CSc1ccc(Br)cc1,36%
3,O=C(Oc1ccc2c3c(c(=O)oc2c1)CCC3)c1cccc(Cl)c1,inactive
4,Cc1ccc(-c2csc(NC(=O)CSc3ccc(Br)cc3)n2)cc1,inactive
5,C=CCOc1ccc(C2C(C(=O)c3cccs3)=C(O)C(=O)N2CCN(CC)CC)cc1OC (stereo not drawn),inactive
6,CC(=O)C(C)n1c(=O)oc2ccc(Cl)cc21 (stereo not drawn),0.0633%
7,Cc1cccc2c1N(C)C(=O)C2(O)CC(=O)c1ccco1 (stereo not drawn),inactive
8,Cc1ccc(NC(=O)COc2ccc3c(C)c(Cc4ccccc4)c(=O)oc3c2C)cc1,inactive
9,CCCCOc1ccc(C2C(C(=O)c3ccco3)=C(O)C(=O)N2CCOC)cc1OC (stereo not drawn),inactive
10,CCC(C)n1[nH]c(=O)c2c1NC(=O)CSC2c1ccc(Cl)cc1Cl (stereo not drawn),2.1%
11,Cc1ccc(S(=O)(=O)N(C)CC(=O)NCCCc2ccccc2)cc1,inactive
12,Cc1ccc(OCCCCCNCCO)cc1C,inactive
13,CC(=O)Nc1ccc(S(=O)(=O)Nc2ccc(Cc3ccncc3)cc2)cc1,inactive
14,COc1cc(OC)cc(C(=O)Nc2ccc(C(F)(F)F)cc2)c1,inactive
15,CSc1cccc(NC(=O)CCSc2ccc(Cl)cc2)c1,inactive
16,N#Cc1ccc(Oc2ccc(NC(=O)C3CC=CCC3C(=O)O)cc2)cc1 (stereo not drawn),inactive
17,CN(C(=O)CN1C(=O)c2ccccc2C1=O)C1CCCCC1,inactive
18,COc1ccc(OCCN(C)Cc2ccccc2)cc1,inactive
19,Cc1cc(S(=O)(=O)N2CCOCC2)ccc1F,inactive
20,COc1ccc(Cl)cc1S(=O)(=O)Nc1ccccc1C,4.41%
21,CCN(CC)C(=O)c1ccc(NC(=O)c2ccccc2I)cc1,inactive
22,Cc1cc(=O)oc2cc(Oc3nnnn3-c3ccccc3)ccc12,inactive
23,CCOc1ccc(NC(=O)Nc2ccc(C)cc2Br)cc1,inactive
